Results filed as inconclusive are left out. Activity calls are given as the source filed them. The calls were made as follows, unless noted: active = hit-call score of the fitted dose curve at least 0.9, where 1 is the maximum; inactive = score below 0.9.
How the values were obtained:
[1] = target: Hepatocyte nuclear factor 4-alpha (Homo sapiens) (UniProt P41235); test: ATG_HNF4a_TRANS: Attagene TRANS-FACTORIAL HepG2 Assay for human Hepatocyte Nuclear Factor 4 alpha (HNF4a) (AID 2282982; active = hit-call score of the fitted dose curve at least 0.9, where 1 is the maximum); details: HepG2 HNF4a transactivation reporter, mRNA readout
Procedure, shortened: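 Gain-of-signal mRNA induction, relative to DMSO vehicle, was read after 24 h compound treatment of HepG2 cells bearing transfected GAL4-UAS reporters. Detection used RT-PCR, 6-FAM primer extension and capillary electrophoresis.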

[2] = ATG_M_06_TRANS: Attagene TRANS-FACTORIAL HepG2 Assay for M06 Transcription Factor (Internal Marker) (AID 2282983; active = hit-call score of the fitted dose curve at least 0.9, where 1 is the maximum); details: HepG2 Attagene TRANS M06 internal marker reporter
Procedure, shortened: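 HepG2 cells transiently transfected with GAL4-UAS multiple reporter units, dosed 24 h. Reporter RNA reverse-transcribed, PCR-amplified, 6-FAM-labeled, HpaI-digested and quantified by capillary electrophoresis; this internal-marker signal fitted upward relative to DMSO.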

[3] = ATG_M_32_TRANS: Attagene TRANS-FACTORIAL HepG2 Assay for M32 Transcription Factor (Internal Marker) (AID 2282984; active = hit-call score of the fitted dose curve at least 0.9, where 1 is the maximum;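 also: transcript level of a background control reporter unit measured by RT-PCR and capillary electrophoresis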); details: HepG2 Attagene TRANS M32 internal marker reporter
Procedure, shortened: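 Capillary electrophoresis of 6-FAM-labelled reporter fragments gives the signal; data fitted for gain over DMSO negative control. Source: HepG2 cells bearing transient multiple reporter transcription units, 24 h exposure.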

[4] = target: Nuclear respiratory factor 1 (Homo sapiens) (UniProt Q16656); test: ATG_NRF1_CIS: Attagene CIS-FACTORIAL HepG2 Assay for human Nuclear Respiratory Factor 1 (NRF1) Orphan Gene (AID 2282987); details: HepG2 NRF1 cis-element reporter, Attagene multiplex; actives raise or lower the signal
Procedure, shortened: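 HepG2 cells transiently transfected with multiple cis-regulated reporter units, exposed 24 h. Reporter mRNAs measured by RT-PCR, fluorescent labelling, HpaI digestion and capillary electrophoresis; bidirectional fitting against DMSO.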

[5] = ATG_NFI_CIS: Attagene CIS-FACTORIAL HepG2 Assay for human Nuclear Factor I (NFI) (AID 2282989); details: HepG2 cis-regulatory reporter, NFI response element transcription; actives raise or lower the signal
Procedure, shortened: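 Transfected HepG2 liver cells, exposed 24 h, supplied total RNA for oligo(dT) reverse transcription and reporter-specific PCR. Labelled, HpaI-cut fragments were sized by capillary electrophoresis; DMSO set the baseline for bidirectional fitting.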

[6] = target: Myc proto-oncogene protein (Homo sapiens) (UniProt P01106); test: ATG_Myc_CIS: Attagene CIS-FACTORIAL HepG2 Assay for human Myelocytomatosis (Myc) Proto-Oncogene Transcription Factor (AID 2282990); details: HepG2, Attagene cis-reporter transcription factor activity; actives raise or lower the signal
Procedure, shortened: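 Fluorescence intensity of reporter-specific cDNA fragments, separated by capillary electrophoresis, gives the signal. Transfected HepG2 cells carrying cis-promoter reporter constructs are incubated with compound for 24 h; DMSO serves as baseline.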

[7] = target: Nuclear receptor subfamily 4 group A member 2 (Homo sapiens) (UniProt P43354); test: ATG_NURR1_TRANS: Attagene TRANS-FACTORIAL HepG2 Assay for human Nuclear Receptor Related Protein 1 (NURR1) (AID 2282985; active = hit-call score of the fitted dose curve at least 0.9, where 1 is the maximum); details: HepG2 Attagene TRANS reporter, mRNA readout
Procedure, shortened: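 HepG2 / transient MRTU transfection / 24 h compound exposure / RT-PCR + CE fluorescence of reporter mRNA / gain-of-signal vs DMSO.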

[8] = target: Transcriptional activator Myb (Homo sapiens) (UniProt P10242); test: ATG_Myb_CIS: Attagene CIS-FACTORIAL HepG2 Assay for human Myeloblastosis (Myb) Proto-Oncogene Transcription Factor (AID 2282986); details: HepG2 Attagene CIS-FACTORIAL Myb reporter transcription; actives raise or lower the signal
Procedure, shortened: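 Transiently transfected HepG2 cells carrying a multiplexed cis-promoter reporter set report endogenous Myb activity after 24 h compound exposure. Reporter mRNA is read by RT-PCR with capillary electrophoresis of fluorescent products, fitted bidirectionally against DMSO.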

[9] = ATG_NF_kB_CIS: Attagene CIS-FACTORIAL HepG2 Assay for human Nuclear Factor Kappa B (NF-kB) (AID 2282991); details: HepG2 Attagene cis-factorial NF-kB reporter mRNA; actives raise or lower the signal
Procedure, shortened: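 HepG2 cells transfected with cis-promoter-driven reporter units, so endogenous transcription factor activity is measured. Reporter mRNA quantified 24 h after dosing by RT-PCR and capillary electrophoresis, with bidirectional fitting against DMSO.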

[10] = target: Oxysterols receptor LXR-beta (Homo sapiens) (UniProt P55055); test: ATG_LXRb_TRANS: Attagene TRANS-FACTORIAL HepG2 Assay for human Liver X Receptor beta (LXRb) (AID 2282981; active = hit-call score of the fitted dose curve at least 0.9, where 1 is the maximum); details: HepG2 Attagene TRANS GAL4-LXRb reporter, mRNA
Procedure, shortened: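 Gain-of-signal mRNA reporter endpoint, DMSO as negative control. Transiently transfected HepG2 cells carrying the NR-Gal4 chimera and GAL4-UAS reporter units were treated 24 h; transcripts quantified by RT-PCR and capillary electrophoresis fluorescence.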

Measured: AC50

Hepatocyte nuclear factor 4-alpha (Homo sapiens), sequence (P41235 whole entry, looked up, the tested form may be a part): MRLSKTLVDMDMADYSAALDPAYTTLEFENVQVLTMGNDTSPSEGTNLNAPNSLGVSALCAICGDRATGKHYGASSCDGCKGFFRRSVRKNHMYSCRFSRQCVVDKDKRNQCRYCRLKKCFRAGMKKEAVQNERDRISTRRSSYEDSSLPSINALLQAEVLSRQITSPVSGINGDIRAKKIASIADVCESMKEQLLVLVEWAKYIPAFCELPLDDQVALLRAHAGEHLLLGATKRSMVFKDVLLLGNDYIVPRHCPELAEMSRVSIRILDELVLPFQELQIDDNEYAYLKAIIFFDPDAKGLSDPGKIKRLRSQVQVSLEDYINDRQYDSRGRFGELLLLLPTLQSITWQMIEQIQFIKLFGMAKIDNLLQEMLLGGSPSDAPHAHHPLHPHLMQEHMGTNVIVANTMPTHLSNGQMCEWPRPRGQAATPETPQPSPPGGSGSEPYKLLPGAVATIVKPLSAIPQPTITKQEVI
Transcriptional activator Myb (Homo sapiens), sequence (P10242 whole entry, looked up): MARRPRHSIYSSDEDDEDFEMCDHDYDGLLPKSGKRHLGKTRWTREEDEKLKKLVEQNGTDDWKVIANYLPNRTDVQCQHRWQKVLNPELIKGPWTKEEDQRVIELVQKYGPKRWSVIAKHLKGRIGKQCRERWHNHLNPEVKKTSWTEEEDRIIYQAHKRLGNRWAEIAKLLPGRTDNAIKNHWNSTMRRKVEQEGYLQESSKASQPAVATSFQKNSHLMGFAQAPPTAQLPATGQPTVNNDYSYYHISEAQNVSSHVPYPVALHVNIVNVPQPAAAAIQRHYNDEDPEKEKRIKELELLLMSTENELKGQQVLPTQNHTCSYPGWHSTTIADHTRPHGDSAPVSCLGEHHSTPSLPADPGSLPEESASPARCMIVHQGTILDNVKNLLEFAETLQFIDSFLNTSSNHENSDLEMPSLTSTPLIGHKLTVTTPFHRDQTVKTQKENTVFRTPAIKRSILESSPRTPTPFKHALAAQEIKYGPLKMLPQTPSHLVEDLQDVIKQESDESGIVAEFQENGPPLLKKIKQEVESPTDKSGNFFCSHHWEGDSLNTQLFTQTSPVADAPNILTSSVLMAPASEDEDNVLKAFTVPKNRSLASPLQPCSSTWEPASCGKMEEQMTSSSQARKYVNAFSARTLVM
Nuclear receptor subfamily 4 group A member 2 (Homo sapiens), sequence (P43354 whole entry, looked up): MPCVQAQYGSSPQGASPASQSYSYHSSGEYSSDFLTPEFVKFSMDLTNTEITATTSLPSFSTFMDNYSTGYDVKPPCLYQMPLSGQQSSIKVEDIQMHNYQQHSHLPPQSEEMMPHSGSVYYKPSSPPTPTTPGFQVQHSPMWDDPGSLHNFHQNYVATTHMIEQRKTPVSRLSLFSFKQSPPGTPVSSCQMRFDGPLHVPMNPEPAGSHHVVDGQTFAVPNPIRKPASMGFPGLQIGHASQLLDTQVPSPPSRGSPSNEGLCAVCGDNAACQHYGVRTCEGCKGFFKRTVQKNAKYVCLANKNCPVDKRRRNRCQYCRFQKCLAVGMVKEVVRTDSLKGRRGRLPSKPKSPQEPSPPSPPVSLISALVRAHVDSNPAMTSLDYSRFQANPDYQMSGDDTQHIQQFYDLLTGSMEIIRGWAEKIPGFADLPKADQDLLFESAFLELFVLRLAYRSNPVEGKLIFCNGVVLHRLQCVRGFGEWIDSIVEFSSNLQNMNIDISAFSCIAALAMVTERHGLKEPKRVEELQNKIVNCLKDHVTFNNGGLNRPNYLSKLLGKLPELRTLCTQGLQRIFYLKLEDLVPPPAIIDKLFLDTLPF
Myc proto-oncogene protein (Homo sapiens), sequence (P01106 whole entry, looked up, the tested form may be a part): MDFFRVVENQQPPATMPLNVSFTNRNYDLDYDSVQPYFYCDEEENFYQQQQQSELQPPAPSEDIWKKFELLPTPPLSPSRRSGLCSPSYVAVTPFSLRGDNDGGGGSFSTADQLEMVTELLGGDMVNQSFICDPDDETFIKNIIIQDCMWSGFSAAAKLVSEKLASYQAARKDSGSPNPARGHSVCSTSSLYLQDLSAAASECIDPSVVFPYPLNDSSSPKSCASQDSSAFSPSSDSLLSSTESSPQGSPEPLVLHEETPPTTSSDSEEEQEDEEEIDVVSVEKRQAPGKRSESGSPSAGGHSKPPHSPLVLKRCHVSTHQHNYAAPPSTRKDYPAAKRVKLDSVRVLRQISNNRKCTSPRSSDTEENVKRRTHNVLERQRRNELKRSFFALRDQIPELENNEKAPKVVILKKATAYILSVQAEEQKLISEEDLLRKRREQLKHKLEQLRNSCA
Oxysterols receptor LXR-beta (Homo sapiens), sequence (P55055 whole entry, looked up, the tested form may be a part): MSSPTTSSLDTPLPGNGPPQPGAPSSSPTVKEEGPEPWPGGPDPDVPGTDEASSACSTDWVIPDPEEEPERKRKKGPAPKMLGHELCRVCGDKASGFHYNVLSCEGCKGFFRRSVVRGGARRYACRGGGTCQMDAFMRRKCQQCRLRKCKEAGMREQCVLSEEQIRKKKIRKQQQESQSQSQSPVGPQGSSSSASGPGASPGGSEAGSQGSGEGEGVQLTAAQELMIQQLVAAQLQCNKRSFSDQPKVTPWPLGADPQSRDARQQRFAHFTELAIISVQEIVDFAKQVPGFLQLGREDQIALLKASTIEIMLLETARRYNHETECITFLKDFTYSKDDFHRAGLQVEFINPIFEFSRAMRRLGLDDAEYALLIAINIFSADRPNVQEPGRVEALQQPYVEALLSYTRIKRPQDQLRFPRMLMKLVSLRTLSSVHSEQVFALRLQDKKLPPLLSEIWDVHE
Nuclear respiratory factor 1 (Homo sapiens), sequence (Q16656 whole entry, looked up): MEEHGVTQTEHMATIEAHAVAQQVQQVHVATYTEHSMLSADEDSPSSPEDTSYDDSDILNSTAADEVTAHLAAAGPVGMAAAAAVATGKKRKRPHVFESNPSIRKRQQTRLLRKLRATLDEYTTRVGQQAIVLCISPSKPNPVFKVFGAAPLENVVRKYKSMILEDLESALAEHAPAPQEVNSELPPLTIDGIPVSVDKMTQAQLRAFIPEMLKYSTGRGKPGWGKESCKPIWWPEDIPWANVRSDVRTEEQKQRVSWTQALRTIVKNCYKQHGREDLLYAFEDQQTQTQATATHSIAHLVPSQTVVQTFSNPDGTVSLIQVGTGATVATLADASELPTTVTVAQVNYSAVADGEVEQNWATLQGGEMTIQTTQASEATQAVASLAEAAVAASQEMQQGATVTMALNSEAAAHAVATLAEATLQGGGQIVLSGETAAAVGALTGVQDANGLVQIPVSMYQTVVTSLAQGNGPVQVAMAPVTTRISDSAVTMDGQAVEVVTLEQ

CN(C1CCCCC1)C1CCCCC1
inactive: [1] | [2] | [3] | [4] | [5] | [6]

CC(C)[C@H](C(=O)OC(C#N)c1cccc(Oc2ccccc2)c1)c1ccc(OC(F)F)cc1 (some centres not stated)
not listed: [10]
inactive: all other assays above

Clc1ccc(C(Cl)(Cl)Cl)cn1
not listed: [3] | [10]
inactive: all other assays above

CC1(C)[C@H](/C=C2\CCSC2=O)[C@@H]1C(=O)OCc1coc(Cc2ccccc2)c1
not listed: [10]
inactive: all other assays above

CC1(C)[C@H](C(=O)O[C@H](C#N)c2cccc(Oc3ccccc3)c2)[C@@H]1/C=C(\Cl)C(F)(F)F
not listed: [8] | [10]
inactive: all other assays above

O=[N+]([O-])c1c2ccccc2cc2ccccc12
inactive: [1] | [2] | [3] | [4] | [5]

COc1ccccc1N
not listed: [9] | [10]
inactive: all other assays above

CCOC(=O)CCN(SN(C)C(=O)Oc1cccc2c1OC(C)(C)C2)C(C)C
active: [7] 157 µM
not listed: [9] | [10]
inactive: all other assays above

Oc1c(Br)cc(Br)cc1Br
not listed: [10]
inactive: all other assays above

O=C(NC(=O)c1c(F)cccc1F)Nc1cc(Cl)c(F)c(Cl)c1F
not listed: [7] | [10]
inactive: all other assays above

CCCCOP(=O)(CCCC)OCCCC
not listed: [7] | [10]
inactive: all other assays above

CCCCC(CC)COC(=O)Cl (configuration not stated)
not listed: [8] | [10]
inactive: all other assays above

O=C(CBr)c1ccc(O)cc1
inactive: [10] | [8] | [4] | [5]

CCOC(=O)c1ccccc1S(=O)(=O)NC(=O)Nc1nc(Cl)cc(OC)n1
not listed: [10]
inactive: all other assays above

C=CCN=C=S
not listed: [1] | [2] | [7]
inactive: all other assays above

N#Cc1cccnc1
inactive: [10] | [7] | [8] | [4] | [5] | [6]

OCC(c1ccc(Cl)cc1)c1ccc(Cl)cc1
active: [7] 46.3 µM
not listed: [10]
inactive: all other assays above

CC(C)CP(=S)(S)CC(C)C
not listed: [6] | [7] | [10]
inactive: all other assays above

O=C(NC(=O)c1c(F)cccc1F)Nc1ccc(Cl)cc1
not listed: [10]
inactive: all other assays above

Nc1nc(=S)[nH][nH]1
not listed: [1] | [2] | [3]
inactive: all other assays above

CC(C)C(C)(N)C#N (configuration not stated)
inactive: [10] | [8] | [4] | [5] | [6] | [9]

C=CCOC(F)(C(F)(F)F)C(F)(F)F
not listed: [3] | [10]
inactive: all other assays above

CCOP(=S)(OCC)Oc1ccc(Cl)cc1Cl
not listed: [10]
inactive: all other assays above

c1cc[c]([Sb]([c]2ccccc2)[c]2ccccc2)cc1
active: [7] 17.5 µM
not listed: [10]
inactive: all other assays above

O=[N+]([O-])c1cccc2ccccc12
not listed: [7] | [10]
inactive: all other assays above
